From PubChem
A selection: hits, their analogues and other compounds. The true share with any hit is near 18%.
TDP1 cell noCPT: qHTS for Inhibitors of human tyrosyl-DNA phosphodiesterase 1 (TDP1): qHTS in cells in absence of CPT. DT40 Tdp1-/- hTDP1 cells, no CPT, ATP luminescence, 48 h. Potency, µM (highest dose often 46.2 µM), for inactives: top-dose activity change, negative = growth inhibition, hits mostly inhibitors. hit rate 15% among 420,000; also: potency is read from the fitted curve at half-maximal effect; nearly all actives have a fitted effect of over 55% in size
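Compound effects on proliferation are scored in DT40 Tdp1-/-;hTDP1 cells in the absence of CPT. ATP levels (CellTiter-Glo luminescence) are recorded after a ≥48 hr, 37 °C incubation.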
RORg inh: inhibitors of mouse ROR gamma transcriptional activity; P51450; Drosophila S2 Gal4-RORgamma UAS-luciferase reporter, 20 h; Potency, µM (highest dose often 53.6 µM), for inactives: at the highest dose activity change, negative = inhibition, actives largely listed as inhibitors; hit rate 5.4% among 310,000; also: potency is read from the fitted curve at half-maximal effect; nearly all actives have a fitted effect of over 60% in size
Target sequence (P51450 whole entry, looked up, the tested form may be a part): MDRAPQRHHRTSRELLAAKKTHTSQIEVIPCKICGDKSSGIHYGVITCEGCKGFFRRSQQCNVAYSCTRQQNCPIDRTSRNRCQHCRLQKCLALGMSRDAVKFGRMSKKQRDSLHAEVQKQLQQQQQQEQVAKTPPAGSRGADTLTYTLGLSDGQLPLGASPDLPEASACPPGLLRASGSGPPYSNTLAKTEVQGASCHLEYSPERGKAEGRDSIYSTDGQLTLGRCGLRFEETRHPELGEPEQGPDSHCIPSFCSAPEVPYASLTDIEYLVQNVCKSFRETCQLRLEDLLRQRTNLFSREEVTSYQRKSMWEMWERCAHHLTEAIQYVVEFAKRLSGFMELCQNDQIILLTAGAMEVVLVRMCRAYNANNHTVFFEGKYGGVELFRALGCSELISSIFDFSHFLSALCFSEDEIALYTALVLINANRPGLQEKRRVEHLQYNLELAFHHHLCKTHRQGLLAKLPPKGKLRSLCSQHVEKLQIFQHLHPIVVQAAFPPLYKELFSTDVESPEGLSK
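Drosophila S2 cells stably expressing Gal4-DBD/mouse RORγ fusion under metallothionein promoter plus UAS-luciferase; compound 1 h, then 700 uM CuSO4 induction for 20 h at ambient temperature; inhibition read as reduced luminescence.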
VP16 counter: Gal4-VP16 reporter inhibition counter-screen; Drosophila S2 Gal4-VP16 UAS-luciferase, luminescence, 20 h; Potency, µM (doses to about 53.6 µM), for the others: top-dose activity, negative = inhibition, usual class: inhibitors; hit rate 3.5% among 310,000;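 also: Gal4-VP16 expression switched on by copper sulfate through the metallothionein promoter; potency is read from the fitted curve at half-maximal effect; nearly all actives have a fitted effect of over 50% in size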
IL1B secr inh: inflammasome signaling inhibition, IL-1 beta readout. THP-1 LPS/ATP IL-1B secretion, AlphaLISA, 16 h; hits give low values. activity change, % at 57.5 µM. hit rate 4.7% among 360,000; in the data active = activity change below about -50%; inconclusive = mostly about -30% to -49%
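THP-1 cells pretreated 1 hr with compounds (up to 57.5 uM final), then stimulated with LPS (250 ng/mL final) plus ATP (1.25 mM final); secreted IL-1B measured by AlphaLISA after 16 hr, decreased signal indicating inhibition.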
TDP1 cell CPT: growth inhibition of DT40 Tdp1-/-;hTDP1 cells with camptothecin (screen for TDP1 inhibitors) | chicken DT40 Tdp1-/-;hTDP1 cells + 20 nM CPT, ATP luminescence, 48 h | Potency, µM (top dose mostly 46.2 µM), for the others: at the top dose activity change, negative = growth inhibition, hits mostly inhibitors | hit rate 12% among 420,000; also: potency is read from the fitted curve at half-maximal effect; nearly all actives have a fitted effect of over 55% in size
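Chicken DT40 Tdp1-/- cells stably complemented with human TDP1 were seeded at 400 cells/well in medium containing 20 nM camptothecin, exposed to pin-transferred compounds, and grown at 37 °C for at least 48 hr. Viability was read as ATP luminescence.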
LDHA block: LDHA (human) enzyme inhibition. P00338. hit rate 0.15% among 480,000. activity change, % (values are at about 110 or 230 µM). AID 1347041. purified LDHA, NADH/diaphorase-resazurin fluorescence; hits give low values; in the data active = activity change below about -30%; inconclusive = mostly about -25% to -30%;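 also: plate controls were DMSO wells for no effect and wells without enzyme for full effect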
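Human LDH5 (2 nM) was incubated with 0.06 mM NADH and 0.2 mM pyruvate for 5 min at room temperature in Tris pH 7.4. Remaining NADH was coupled through diaphorase/resazurin, and resorufin fluorescence was read at 0 and 20 min.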
The depositor's hits bear a star; ? = inconclusive; . = no result shown; [ ] = remark or other dose. Unless noted, calls follow the shape of the dose curve; as a rule, active = well fitted curve in the direction sought with a large enough effect; inconclusive = small, poorly fitted or top-dose-only effect, or another doubt; inactive = no such curve, though single readings can be large; an effect the other way counts as inactive or inconclusive. Unless noted, % is scaled to controls: 0 for no effect and ±100 for the full control effect.

SMILES	TDP1 cell noCPT	RORg inh	VP16 counter	IL1B secr inh	TDP1 cell CPT	LDHA block
COc1ccc(CCn2cc3c(c2-c2ccccc2Br)c(=O)n(C)c(=O)n3C)cc1OC	16.4µM*	.	.	.	20.6µM*	-8.5
C#CCOCCOCCOCCNc1nc(N2CCN(C(=O)CCCCCCCCCCNC(=O)[C@@H](CCSC)n3cc(CCO)nn3)CC2)nc(N2CCN(C(=O)CCCCCCCCCCNC(=O)[C@@H]([C@H](C)O)n3cc(C)nn3)CC2)n1	9.2µM*	.	.	?	6.51µM*	0.0
CS(=O)(=O)c1nc(S(=O)(=O)c2ccc(Cl)cc2)c(N2CCCCC2)s1	-21.7%	6.5%	-8.1%	-62.7*	?	-7.4
Cc1cc(C)c2c(c1)C(=O)C(=O)N2CCOc1ccccc1	.	.	.	.	.	-0.3
Cc1cc(C)cc(NC(=O)Nc2cccnc2)c1	0.7%	-2.6%	-5.4%	-20.2	?	-9.8
CCOC(=O)c1nnn(CC(=O)Nc2ccc(C)cc2Cl)c1C(=O)OCC	.	.	.	.	.	-1.6
Nc1ccccc1S(=O)(=O)O	.	-9.3%	1.1%	.	.	.
O=C(O)CCSc1nc2ccccc2c(=O)[nH]1	5.1%	-17.3%	1.6%	15.1	-4.1%	-3.1
CC(=O)Nc1ccc(OCC(=O)N/N=C/C(C)C)cc1	.	.	.	.	.	-7.4
COc1ccc(NC(=O)c2cc([N+](=O)[O-])ccc2NC(=O)CNCc2ccccn2)c(OC)c1	13µM*	?	-15.8%	-7.7	?	9.0
Cc1cc(C)cc(N2C(=O)CSC23C(=O)N(Cc2c(F)cccc2Cl)c2ccccc23)c1 (stereo unspecified)	16.4µM*	.	.	.	16.4µM*	0.3
Cc1cc(C)c(S(=O)(=O)N2CCCc3ccccc32)c(C)c1	?	?	-22.4%	29.5	?	-2.7
CN(C)CCNC(=O)c1onc(CSc2ccncc2)c1C(=O)NCCN(C)C	-2.2%	.	.	-3.9	5.0%	-2.0
COc1ccc(OC)c(CCNC(=O)CCc2cn(Cc3cc(C)ccc3C)c3ccccc23)c1	?	.	.	.	?	-9.5
CNC(CC(=O)c1ccc([N+](=O)[O-])cc1)C(Cl)(Cl)Cl (stereo unspecified)	2.59µM*	?	12.6µM*	-67.4*	2.31µM*	19.6
CCCn1c(C2CCCN2c2nc(C)cs2)nc2cc(Cl)c(Cl)cc21 (stereo unspecified)	?	?	?	1.3	?	-1.7
C=CCC(COCc1ccccc1)NS(=O)(=O)c1ccccc1Br (stereo unspecified)	?	?	-22.4%	-8.9	?	-1.8
CCCSCCCNC(=O)c1ccc2c(c1)sc1nc(-c3ccc(OCC)cc3)cn12	?	.	.	.	?	-5.4
CC(=O)Nc1cccc(C(=O)NCc2ccc3c(c2)CCN3C(=O)c2ccc(F)cc2)c1	16.4µM*	.	.	.	20.6µM*	4.5
CCSc1ncc(Cl)c(C(=O)Nc2ccc(S(=O)(=O)Nc3ncccn3)cc2)n1	5.6%	-0.8%	-6.0%	-3.2	5.1%	-4.0
CCOc1ccc(NC(=O)C2CCCN(c3nn4cc(-c5ccc(OC)cc5)nc4s3)C2)cc1 (stereo unspecified)	10.3µM*	.	.	.	?	1.0
COc1cc(CNCCO)cc(Br)c1OCc1ccccc1Cl	?	-21.8%	-0.2%	-14.8	23.1µM*	2.7
Cc1c2cnn(CC(=O)NCc3ccc(F)cc3)c(=O)c2c(C)n1Cc1ccccc1F	16.4µM*	.	.	.	?	-2.7
CCCN1C(C)C(C(=O)OCC)=CN(Cc2ccc(Br)cc2)S1(=O)=O (stereo unspecified)	?	.	.	-7.2	?	-2.0
CCCc1noc(-c2ccc(NCc3ccccc3OC)c([N+](=O)[O-])c2)n1	7.31µM*	.	.	.	10.3µM*	0.8
SMILES	TDP1 cell noCPT	RORg inh	VP16 counter	IL1B secr inh	TDP1 cell CPT	LDHA block
COc1ccc(OC)c(CCNC(=O)c2ccc(CS(=O)Cc3cccc(Cl)c3)o2)c1 (stereo unspecified)	20.6µM*	3.8%	-7.0%	-7.4	23.1µM*	-3.3
CC(NC(=O)c1nccnc1N)c1ccc(Cl)cc1 (stereo unspecified)	.	.	.	.	.	-7.0
N#Cc1ccc(COc2cccc3cccnc23)cc1	?	10µM*	-2.2%	-13.8	0.8%	5.8
CCOc1ccc(NC(=O)CC(C)C)c2cccnc12	.	.	.	.	.	51.3
Cc1nn(-c2ccc(F)cc2)c2nc(N)c(C#N)c(-c3ccc(O)c(O)c3)c12	23.1µM*	-1.7%	-8.8%	-7.4	16.4µM*	5.0
O=C(Nc1ccccc1Cl)c1cc(C2CCCN(C(=O)c3ccc4c(c3)CCO4)C2)on1 (stereo unspecified)	14.6µM*	.	.	33.2	13µM*	-12.0
C(=N\Nc1nc2ccccc2[nH]1)/c1cccc2nccnc12	4.11µM*	1µM*	5.62µM*	.	2.91µM*	-3.0
Cc1cc(=O)oc2cc(OCC(=O)Nc3nc4ccccc4[nH]3)ccc12	.	.	.	.	.	-23.7
COc1ccc(CNC(=O)CSc2nnnn2-c2ccccc2)cc1	-9.0%	20.4%	4.5%	2.2	-2.5%	-7.7
Cn1c(=O)c2cc(NC(=O)CCc3ccccc3)ccc2n1Cc1cccc(C(F)(F)F)c1	13µM*	.	.	8.9	16.4µM*	-9.2
CCc1ccc(C(=O)NCCOC)cc1	.	.	.	.	.	-2.4
Cc1nc(-c2csc(S(=O)(=O)NCc3ccc(Br)cc3)c2)no1	.	.	.	.	.	-2.7
Cc1cc(OCC(=O)N(C(C)C)C(C)C)ccc1Cl	-3.7%	1.58µM*	?	-7.4	-13.0%	-4.2
Fc1ccc(/C=N/Nc2ccc(C(F)(F)F)cn2)cc1	.	.	.	.	.	7.3
CCC(=O)c1c(-c2ccccc2)nc2n(CCN3CCOCC3)c3ccccc3n12	.	.	.	.	.	9.5
Cc1ccc(C)c2[nH]c(=O)c(CN(CCCN(C)C)C(=O)NCc3ccccc3)cc12	23.1µM*	10.6%	-9.1%	?	?	-1.6
